Among all 350,000 compounds or so, about 7,000 (2%) were called active. This is one part of a sample in which actives are shown more often than they occur. No stated cut-off is given here; in the data, active means activation above about 40%; inconclusive means no clear call, values can overlap the other calls; inactive means below that.
Test: raisers of Bmi1 knock-in reporter signal – mouse ES cells, Bmi1 luciferase knock-in, single point, esBAF inhibitor project, primary screen (AID 602393);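 further: 0% = median of the plate's neutral control wells and 100% = double that signal; a rise in the Bmi1 reporter signal indicates esBAF inhibition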
Details: 24 h, at 12.5 µM, stronger effect = higher value, 100% = twice the neutral-well signal
In the case of `Cn1c(=NC(=O)c2ccco2)sc2cccc(F)c21`, the reporter increase is reported as 29% (inactive). With `CCC(=O)N(C)C[C@@H]1Oc2cc(-c3ccc(C#N)cc3)ccc2S(=O)(=O)N([C@@H](C)CO)C[C@@H]1C` the reporter increase was 2.37% (inactive). For `Cc1ccc(-c2nc3ccc(Br)cn3c2Cc2ccccc2C(F)(F)F)cc1`, the reporter increase was 58.8% (active). In the case of `Cc1cccc(NC(=O)c2ccc3ccccc3n2)n1`, the reporter increase is reported as 25.2% (inactive). In the case of `C[C@H]1CCCCO[C@H](CN(C)C(=O)NC2CCCCC2)[C@@H](C)CN([C@@H](C)CO)C(=O)c2cc(NC(=O)Nc3ccc4c(c3)OCO4)ccc2O1`, the reporter increase is reported as 44.8% (active). In the case of `CN1CCCCN2[C@@H](CO)[C@@H](c3ccc(C4=CCCC4)cc3)[C@@H]2C1`, the reporter increase is reported as -22.1% (inactive). With `CN1c2ccc(-c3cccc(F)c3)cc2[C@H]2[C@H](CCN2C(=O)C2CCCC2)[C@@H]1CO` the reporter increase was 2.05% (inactive). With `O=C(/C=C/c1ccco1)NC(=S)Nc1ccccc1Br` the reporter increase was 12.7% (inactive). In the case of `COC(=O)c1ccc(OC(=O)c2cnccn2)cc1`, the reporter increase is reported as 2.58% (inactive). For `COc1ccc(S(=O)(=O)N(C)C[C@H]2Oc3ccc(NC(=O)Nc4c(C)noc4C)cc3C(=O)N([C@@H](C)CO)C[C@@H]2C)cc1`, the reporter increase was -2.46% (inactive). With `O=C(C1CCC1)N1C[C@H]2[C@@H](c3ccccc31)[C@H](CO)N2C(=O)Nc1cccc(F)c1` the reporter increase was -1.72% (inactive). For `CCOc1cc2ccccc2cc1C(=O)Nc1ccccn1`, the reporter increase was 18.4% (inactive). For `Cc1noc(C)c1S(=O)(=O)N(C)C[C@@H]1Oc2ccc(NC(=O)Cn3cnnn3)cc2CC(=O)N([C@@H](C)CO)C[C@H]1C`, the reporter increase was -6.08% (inactive). For `COCC(=O)Nc1ccc2c(c1)OC[C@H](C)N(Cc1ccccc1OC)C[C@@H](C)[C@@H](OC)CN(C)C2=O`, the reporter increase was 0.256% (inactive). In the case of `O=C(C[C@H]1CC[C@H]2[C@@H](COC[C@@H](O)CN2S(=O)(=O)c2cccc(Cl)c2)O1)NC1CCCC1`, the reporter increase is reported as 0.9% (inactive). In the case of `Cc1ccc(O)c(NC(=O)c2cc(-c3ccco3)on2)c1`, the reporter increase is reported as 69.9% (active). In the case of `O=C(COC(=O)c1cccc(Cl)c1Cl)NC1CCCCCC1`, the reporter increase is reported as -2.51% (inactive). In the case of `O=C(Cc1ccc(F)cc1)N/N=C/c1ccc2c(c1)OCO2`, the reporter increase is reported as 52.6% (active). With `Cc1ccc(OCc2cc(C(=O)N(C)CCn3ccnc3C)no2)cc1C` the reporter increase was 11.8% (inactive). In the case of `CNC[C@@H]1Oc2cc(-c3ccccc3OC)ccc2S(=O)(=O)N([C@H](C)CO)C[C@H]1C`, the reporter increase is reported as -6.68% (inactive). With `CCCC(=O)N1c2ccc(-c3csc(N)n3)cc2CC1C` (stereo unspecified) the reporter increase was 41.3% (active). For `Cc1ccc(NC(=O)CN2CCc3ccccc3C2)cc1C`, the reporter increase was 8.63% (inactive). For `C[C@H]1CN([C@@H](C)CO)C(=O)c2cccc(NS(=O)(=O)c3ccc(F)cc3)c2O[C@@H]1CN(C)CC1CC1`, the reporter increase was -4.49% (inactive). With `COc1ccc(Nc2ncnc3ccc(Br)cc23)c(OC)c1` the reporter increase was -66.9% (inactive). With `C[C@@H]1CN([C@@H](C)CO)S(=O)(=O)c2ccc(C#CC3CCCC3)cc2O[C@H]1CN(C)S(C)(=O)=O` the reporter increase was 20.1% (inactive). For `O=C(c1cccc(N2CCCC2=O)c1)N1CCOCC1`, the reporter increase was -0.631% (inactive). For `Cc1noc(C)c1NC(=O)N[C@@H]1C=C[C@@H](CC(=O)Nc2ccccc2)O[C@H]1CO`, the reporter increase was 1.58% (inactive). For `Cc1ccc(NC(=O)c2ccco2)cc1`, the reporter increase was 58.7% (active). For `Cc1ccc(-c2noc(CC(c3ccccc3)c3ccccc3)n2)cc1`, the reporter increase was 0.61% (inactive). With `CN1CCN(C(=O)C[C@H]2C[C@@H]3c4cc(NC(=O)NC5CCCC5)ccc4O[C@@H]3[C@@H](CO)O2)CC1` the reporter increase was -0.346% (inactive). For `COc1cccc(NC(=O)N(C)C[C@H]2OCc3ccccc3-c3ccccc3C(=O)N([C@H](C)CO)C[C@@H]2C)c1`, the reporter increase was 4.73% (inactive). In the case of `C/C=C/c1cnc2c(c1)C(=O)N([C@H](C)CO)C[C@H](C)[C@@H](CN(C)C(=O)c1cccc(F)c1)O2`, the reporter increase is reported as 1.29% (inactive). In the case of `CC(C)NC(=O)N[C@H]1C=C[C@H](CC(=O)NCCN2CCCC2)O[C@@H]1CO`, the reporter increase is reported as -2.39% (inactive). With `Cc1ccc(C(=O)NC(=S)Nc2ccccc2C)cc1` the reporter increase was 69.2% (active). In the case of `CN(C(=O)COC(=O)c1cc(=O)[nH]c2ccccc12)C1CCCCC1`, the reporter increase is reported as 59.3% (active). With `O=C(c1cccnc1)N1C[C@H]2[C@@H](c3ccccc31)[C@H](CO)N2C(=O)C1CCCCC1` the reporter increase was -4.74% (inactive). In the case of `Cc1ccc(-n2c(SCC(=O)N3CCC(C(=O)O)CC3)nc3ccccc3c2=O)cc1C`, the reporter increase is reported as 42% (active). With `CCN1CCN(C(=O)CSc2ccc(C)cc2)CC1` the reporter increase was 31% (inactive). With `CC1CCN(Cc2nc3c(c(=O)n(C)c(=O)n3C)n2CCc2ccccc2)CC1` the reporter increase was -5.75% (inactive). For `COc1ccc([C@H]2CC(=O)C=C(/C=C/c3ccccc3)C2)cc1`, the reporter increase was 70.2% (active). With `CCC(=O)N(C)C[C@H]1Oc2ncc(-c3ccccc3OC)cc2C(=O)N([C@H](C)CO)C[C@H]1C` the reporter increase was 2.4% (inactive). With `CNC[C@H]1Oc2cc(C#CC(C)(C)O)ccc2S(=O)(=O)N([C@@H](C)CO)C[C@@H]1C` the reporter increase was -0.555% (inactive). In the case of `COc1cccc(C(=O)Nc2ccc3c(c2)C(=O)N(C)C[C@@H](OC)[C@@H](C)CN(C)[C@@H](C)CO3)c1`, the reporter increase is reported as 1.2% (inactive). For `COC(=O)c1ccc(CNC(=O)c2ccc(S(=O)(=O)N3CCCCCC3)cc2)cc1`, the reporter increase was 1.32% (inactive). In the case of `CCOC(=O)CSc1nnc(CNc2ccc(F)cc2)o1`, the reporter increase is reported as 4.3% (inactive). With `Cn1c(CCN2CCCC2)nc2cc(NS(=O)(=O)c3ccccc3)ccc21` the reporter increase was 1.19% (inactive). For `O=C(C[C@@H]1CC[C@H]2[C@@H](COC[C@@H](O)CN2S(=O)(=O)c2cccc(Cl)c2)O1)N1CCCCC1`, the reporter increase was -2.86% (inactive). For `COc1cccc(-c2cn(CC[C@@H]3CC[C@@H](NC(C)=O)[C@@H](CO)O3)nn2)c1`, the reporter increase was -4.15% (inactive). With `COc1ccccc1NC(=O)N(C)C[C@@H]1Oc2ncc(Br)cc2C(=O)N([C@@H](C)CO)C[C@@H]1C` the reporter increase was -5.49% (inactive). In the case of `COc1ccc(C(=O)OCC(=O)Nc2cc(C)on2)cc1F`, the reporter increase is reported as 0.512% (inactive). For `Cc1ccc(S(=O)(=O)/N=C(/Nc2ccccn2)c2ccc(Cl)cc2)cc1`, the reporter increase was 45.6% (active). In the case of `COc1ccc(S(=O)(=O)N[C@@H]2CC[C@@H](CC(=O)NCCc3ccccc3)O[C@@H]2CO)cc1`, the reporter increase is reported as 3.19% (inactive). With `CO[C@H]1CC[C@@H]2CCOc3c(C#N)cccc3C(=O)N(C)C[C@H](C)C(=O)N(C)C[C@H]1O2` the reporter increase was 4.38% (inactive). For `O=C(Nc1ncccc1O)c1ccc(C(=O)c2ccccc2)cc1`, the reporter increase was 21.1% (inactive). For `Cc1ccc(NC(=O)C2CC(=O)N(c3ccc4c(c3)OCCO4)C2)cc1S(=O)(=O)N1CCCCCC1` (stereo unspecified), the reporter increase was 1.1% (inactive). With `O=C(CNC(=O)c1cc2c(s1)CCC2)Nc1ccccc1Br` the reporter increase was 30.7% (inactive). In the case of `Nc1ccc(N=Nc2ccccc2Cl)c(N)n1`, the reporter increase is reported as 76% (active). In the case of `CCOc1cccc(C(=O)Nc2nnc(-c3cccs3)s2)c1`, the reporter increase is reported as 50% (active). With `CC(C)C#Cc1cnc2c(c1)C(=O)N([C@@H](C)CO)C[C@@H](C)[C@H](CN(C)C(=O)CCN1CCCCC1)O2` the reporter increase was 0.29% (inactive). With `CNC[C@H]1Oc2cc(-c3ccc(C(=O)N(C)C)cc3)ccc2S(=O)(=O)N([C@@H](C)CO)C[C@@H]1C` the reporter increase was 0.467% (inactive). With `CCCNC(=O)N(C)C[C@H]1Oc2cc(C3=CCCCC3)ccc2S(=O)(=O)N([C@H](C)CO)C[C@H]1C` the reporter increase was -6.45% (inactive). In the case of `CS(=O)(=O)Nc1cccc(C2=NN(C(=O)c3cccc(F)c3)C(c3cccs3)C2)c1` (stereo unspecified), the reporter increase is reported as 5.14% (inactive). For `CSc1ccc(CNC(=O)c2ccc(NC(=O)C3=CSCCO3)cc2)cc1`, the reporter increase was 15.9% (inactive). In the case of `O=C(C1CCC1)N1CCCCN2[C@H](CO)[C@H](c3ccc(-c4cccc(F)c4)cc3)[C@H]2C1`, the reporter increase is reported as -5.73% (inactive). For `COCCNC(=O)C[C@@H]1C[C@@H]2c3cc(NC(=O)Nc4ccc(C(F)(F)F)cc4)ccc3O[C@@H]2[C@@H](CO)O1`, the reporter increase was -4.42% (inactive). With `O=S(=O)(Nc1ccc2nc(N3CCOCC3)sc2c1)c1ccccc1` the reporter increase was 73% (active). With `Cc1ccc(S(=O)(=O)N[C@@H]2CC[C@@H](CCn3cc(C(C)C)nn3)O[C@H]2CO)cc1` the reporter increase was -3.18% (inactive). With `COc1ccccc1CNC(=O)C[C@@H]1CC[C@H]2[C@@H](COc3ccc(NS(=O)(=O)c4ccc(C)cc4)cc3C(=O)N2C)O1` the reporter increase was 1.61% (inactive). For `O=C(COc1cccnc1[N+](=O)[O-])Nc1ccc(Cl)cc1F`, the reporter increase was 43.4% (active). For `C[C@@H]1CN([C@H](C)CO)C(=O)c2cc(C#CC3CC3)cnc2O[C@H]1CN(C)C(=O)CC1CC1`, the reporter increase was 3.96% (inactive). In the case of `CCCn1nnc(NC(=O)COc2ccc(CC)cc2)n1`, the reporter increase is reported as -6.66% (inactive). In the case of `C[C@@H]1CCCCO[C@@H](CN(C)Cc2ccncc2)[C@H](C)CN([C@H](C)CO)C(=O)c2cc(N(C)C)ccc2O1`, the reporter increase is reported as -12.3% (inactive). With `Cc1ccc(C(=O)Nc2ccc3c(c2)OCCO3)cc1S(=O)(=O)N1CCOCC1` the reporter increase was 70.5% (active). In the case of `c1ccc(-c2csc(N3CCc4ccccc4C3)n2)cc1`, the reporter increase is reported as 21.9% (inactive). In the case of `CC1CCN(C(=O)c2ccc3c(=O)n4c(nc3c2)CCCCC4)CC1`, the reporter increase is reported as 10.6% (inactive). In the case of `COc1cccc(C#Cc2cnc3c(c2)C(=O)N([C@@H](C)CO)C[C@H](C)[C@H](CN(C)CC2CC2)O3)c1`, the reporter increase is reported as -5.64% (inactive). In the case of `COCCNC(=O)c1ccc2nc(Cc3ccc(OC)c(OC)c3)oc2c1`, the reporter increase is reported as 48.6% (active). In the case of `CNC[C@@H]1Oc2ccc(NS(=O)(=O)c3c(C)noc3C)cc2CC(=O)N([C@@H](C)CO)C[C@@H]1C`, the reporter increase is reported as 1.22% (inactive). In the case of `COc1ccc(S(=O)(=O)Nc2ccc3c(c2)CC(=O)N([C@H](C)CO)C[C@H](C)[C@@H](CN(C)C)O3)cc1`, the reporter increase is reported as -3.65% (inactive). In the case of `O=C(NCCc1cccc(F)c1)C1CCCN(c2nc3ccccc3s2)C1` (stereo unspecified), the reporter increase is reported as 3.83% (inactive). In the case of `O=C(NCCCN1CCCCCC1)c1ccc(N2CCCC2=O)cc1`, the reporter increase is reported as -4.86% (inactive).

— PubChem BioAssay AID602393 (Broad Institute, 2012)
